hgDAF12 agonist: H. glycines DAF-12 receptor agonists, primary screen, cell-based, luminescence, HEK293, GAL4 fusion, UAS-luciferase | HEK293 GAL4-hgDAF12 UAS-luciferase reporter, agonist luminescence; normalized to butyrate control | activation, % at 6.8 µM | actives 1.8% (n = 370,000) | AID 687014, 2013;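 active = activation above a cutoff set at the mean of all screened compounds plus 3 SD, cut at about 10% in these data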;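 also: 0% = DMSO wells and 100% = sodium butyrate wells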
hcDAF12 agonist: H. contortus DAF-12 nuclear receptor activators, primary screen, cell-based, luminescence, HEK293, lit1-tk-luc reporter. HEK293 hcDAF-12 lit1-tk-luc reporter; 0% DMSO, 100% Δ7-dafachronic acid. activation, % at 6.8 µM. actives 1.4% (n = 370,000);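 active = activation above the mean of all tested compounds plus 3 SD, cut at about 5.5% in these data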;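 also: 100% = response to 3 µM Δ7-dafachronic acid high control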
DAX1 inh-1: DAX1 (NR0B1) inhibitors on StAR promoter, primary screen, cell-based, luminescence, SF-1 (NR5A1), full-length DAX-1. HEK293T StAR-luciferase reporter, SF-1/DAX-1 repression relief. AID 652010, 2013. actives 1.1% (n = 370,000). inhibition, % at 6.8 µM;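 active = inhibition above the mean over all tested compounds plus 3 SD, cut at about 3.6% in these data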;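 also: 0% = DAX-1 cells with DMSO and 100% = cells lacking DAX-1 with DMSO; higher inhibition means more luminescence from relief of DAX-1 repression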
ssDAF12 agonist: S. stercoralis DAF-12 nuclear receptor activators, primary screen, cell-based, luminescence, HEK293, GRIP1 co-expression, lit1-tk-luc. activation, % at 6.8 µM. HEK293 ssDAF-12/GRIP1 lit1-tk-luc reporter; % of 3 µM dafachronic acid response. actives 1% (n = 370,000). Nuclear hormone receptor DAF-12 (Strongyloides stercoralis);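 active = activation above the mean over all tested compounds plus 3 SD, cut at about 0.9% in these data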;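 also: 0% = DMSO-only wells and 100% = 3 µM delta7-dafachronic acid wells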
DAX1 inh-2: DAX1 (NR0B1) inhibitors, primary screen, cell-based, HEK293, Gal4-DAX1, luciferase luminescence; Nuclear receptor subfamily 0 group B member 1 (Homo sapiens), P51843; HEK293 Gal4-DAX1 luciferase reporter; inhibition, % at 6.75 µM; actives 0.99% (n = 340,000); AID 504766, 2011;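 active = inhibition above the mean over all tested compounds plus 3 SD, cut at about 4.2% in these data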;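 also: 0% = DAX1-transfected cells with DMSO and 100% = empty-vector control cells with DMSO; inhibition shows as a rise in luminescence from relieved DAX1 repression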
Target sequence (P51843 207-470 limits assumed): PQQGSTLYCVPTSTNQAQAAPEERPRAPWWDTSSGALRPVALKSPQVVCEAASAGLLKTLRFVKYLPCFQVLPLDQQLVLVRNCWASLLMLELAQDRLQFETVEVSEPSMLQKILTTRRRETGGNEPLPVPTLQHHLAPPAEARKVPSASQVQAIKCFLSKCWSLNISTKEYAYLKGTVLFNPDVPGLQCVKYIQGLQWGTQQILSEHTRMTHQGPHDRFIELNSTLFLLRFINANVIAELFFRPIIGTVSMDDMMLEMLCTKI
Numbers without * were called inactive; x = not tested or not shown. This is a sample that favours compounds with a hit; in the whole collection about 4.1% have one here.

SMILES	hgDAF12 agonist	hcDAF12 agonist	DAX1 inh-1	ssDAF12 agonist	DAX1 inh-2
CC(=O)Nc1cccc(NC(=S)Nc2ccc(F)cc2F)c1	1	0	0	-1	1
COc1ccc(C(C)=O)cc1CN1C(=O)NC(CC(C)C)C1=O (stereo unspecified)	-2	-1	0	-2	4.4*
CCOc1ccccc1NC(=O)c1cc2ccccc2o1	7	5	0	0.9*	1
CN(C)c1ccc(-c2csc(C(O)c3ccc(F)cc3)n2)cc1 (stereo unspecified)	9	4	3	0	x
O=C(OCC(=O)N1CCCc2ccccc21)c1cccc(S(=O)(=O)N2CCOCC2)c1	1	0	-1	-1	0
C=CCn1c(=O)c(C(=O)Nc2ccc(C)cc2)c(O)c2ccccc21	4	2	0	1.0*	0
O=C(/C=C/c1ccc([N+](=O)[O-])cc1)c1cccs1	0	0	1	-2	1
COC(=O)C1=C(C)N(Cc2ccccc2C(F)(F)F)C(=NCc2ccc3c(c2)OCO3)NC1c1ccc(C(F)(F)F)cc1 (stereo unspecified)	4	0	0	-1	x
Cc1ccc(-n2nnnc2SCC(=O)NCC2(N3CCCCC3)CCCCC2)c(C)c1	-1	-1	3.6*	-1	0
COc1ccc(CNC(=O)[C@H](C)NC(=O)C2CCN(C(=O)[C@@H](N)CCSC)CC2)cc1	-1	-1	0	-2	4.4*
Cn1c(/C(C#N)=C(\O)c2cccc(F)c2)nc2ccccc21	3	4	0	1.4*	1
c1ccc(OCCNc2ccn3nc(-c4ccccc4)cc3n2)cc1	10	1	-1	-1	x
CC(C)C[C@@H]1COc2cc(N3CCSCC3)ccc2S(=O)(=O)N1C	3	-1	-2	-1	x
COc1ccc(C(=O)NCCS(=O)(=O)N2CCN(C(=O)c3ccco3)CC2)cc1	0	-1	1	-2	0
O=C(c1cc2ccccc2oc1=O)N(Cc1cccc(Br)c1)C1CCS(=O)(=O)C1 (stereo unspecified)	-1	0	0	-1	1
COc1ccc(C2c3ccc4ccccc4c3Oc3ncn(CCO)c(=N)c32)cc1OC (stereo unspecified)	x	x	x	x	2
Cc1cccn2cc(-c3ccc(F)cc3)cc12	4	2	1	-1	0
CC(=O)Nc1ccc(S(=O)(=O)NCc2cccnc2)cc1	0	6.0*	0	-2	0
Clc1cc(Cl)c2nc(N3CCCC3)sc2c1	11*	2	3	0	1
O=C(CCCOc1ccc(Cl)cc1Cl)N1CCCc2ccccc21	-2	0	0	-1	-1
O=C1c2cccc3cccc(c23)C(=O)N1c1ccccc1Cl	-4	-3	-1	-1	-1
Cc1ccc(-n2ncc3c(SCC(=O)NNC(=O)C(C)C)ncnc32)cc1	0	0	-1	-1	0
Cc1cc(Br)c2nc(-c3ccc(Cl)cc3)c(Cc3cccc(Cl)c3)n2c1	4	3	0	0	x
CCOC(=O)N1CCN(C(=O)COC(=O)CN(C)S(=O)(=O)c2ccc(NC(C)=O)cc2)CC1	5	0	-1	-1	0
CCn1c(=O)c(C(=O)CN2CCOCC2)c(N)n(Cc2ccccc2)c1=O	2	-3	0	-1	0
SMILES	hgDAF12 agonist	hcDAF12 agonist	DAX1 inh-1	ssDAF12 agonist	DAX1 inh-2
COc1ccc(N=Nc2c(N)nn(C)c2N)cc1	10	1	3	1.2*	4
CCn1cc([N+](=O)[O-])c(C(=O)NCc2ccc3c(c2)OCO3)n1	0	1	0	-1	4.9*
COc1ccc(CC(=O)NC2CC(C)(C)NC(C)(C)C2)cc1OC	0	-2	0	-1	1
O=C(NN=C1CCCC1)c1ccc(Cl)cc1	2	2	0	-1	0
O=C(Nc1ccc(CN2CCOCC2)cc1)c1ccco1	7	5.6*	2	0	2
O=C(Cc1ccccc1[N+](=O)[O-])NCc1ccc(Cl)cc1Cl	12*	4	3	1	1
Cc1ccc(C(=O)c2cc3ccccc3o2)cc1	12*	3	2	0	3
COc1cccc(NC(=O)c2ccc(OC(F)(F)F)cc2)c1	11*	3	1	0	2
CCc1ccc(-c2nc(CS(=O)CC(=O)NC3CC3)c(C)o2)cc1 (stereo unspecified)	1	1	0	-1	1
CS(=O)(=O)N(Cc1ccc(Cl)cc1)c1ccc(C(=O)NCCSc2ccccn2)cc1	-4	-4	-1	-1	-1
COc1ccccc1C(=O)NNC1=C(C(=O)C(F)(F)F)CCC1	8	4	2	0.9*	2
C=CCc1c(C)[nH]c(=O)[nH]c1=O	1	-1	0	-1	-1
CN(NC1OC(=O)c2ccccc21)c1ccccc1[N+](=O)[O-] (stereo unspecified)	-2	1	0	-1	8.0*
COc1cc(OC)c(C(=O)Nc2ccc3ccccc3c2)cc1OC	x	x	x	x	5.2*
Cc1ccc(NC(=O)O/N=C/c2ccc(F)cc2)cc1	4	2	1	-1	-1
Cc1nn(-c2ccccc2)c(N)c1N=Nc1ccc(Cl)cc1	18*	3	2	-1	3
O=C(CCNC(=O)c1ccco1)Nc1nc(-c2ccccc2)cs1	9	6.4*	0	1.0*	x
Cc1ccc(NC2=C/C(=N/S(=O)(=O)c3cccs3)c3ccccc3C2=O)cc1	7	5.8*	0	0	0
Cc1cc(SCc2ccc(Cl)cc2Cl)nc(=O)[nH]1	0	-1	-1	-1	0
c1cn2cc(CSC3CCCCC3)nc2s1	13*	2	2	1	2
CSCCC(NC(=O)c1ccc(Cl)cc1)C(=O)OCC(=O)NCc1ccco1 (stereo unspecified)	0	1	1	-1	-1
CC(=O)Nc1c(O)[nH]c2ccccc12	1	1	0	-1	0
Cc1nn(-c2ccccc2)c(C)c1NC(=O)COC(=O)c1ccc(O)cc1O	-3	0	-2	-1	0
Cc1ccc(CNC(=O)COC(=O)CCC(=O)c2cccs2)cc1	1	0	0	-1	0
COc1ccc(/C(N)=N/OC(=O)c2ccco2)cc1	11*	4	3.9*	0	-1

High-throughput results (PubChem)
